High-throughput results (PubChem BioAssay)
Rows were chosen to be rich in hits. Some 5.7% of all compounds tested hit in one or more screens of this group.
BAZ2B inh – qHTS Assay for Inhibitors of BAZ2B; Bromodomain adjacent to zinc finger domain protein 2B (Homo sapiens), Q9UIF8; AlphaScreen BAZ2B-H3K14Ac peptide displacement; Potency, µM (titrated, usually from 114 µM), hits mostly inhibitors; hit rate 4.4% among 360,000; also: nearly all actives have a fitted effect of over 60% in size
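AlphaScreen luminescence quantifies BAZ2B engagement of H3K14Ac peptide; the protein and biotinylated peptide are both at 50 nM final, buffer PBS pH 7.4 with 0.01% Tween-20, all steps at room temperature.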
JMJD2E inh – qHTS Assay for Inhibitors of Human Jumonji Domain Containing 2E (JMJD2E); JMJD2E catalytic domain, FDH-coupled NADH fluorescence (FDH is formaldehyde dehydrogenase); hit rate 1.6% among 230,000; Potency, µM (titrated, usually from 57.1 µM), hits mostly inhibitors; active = well fitted inhibition curve with a large enough effect, not every such curve was filed as active; inconclusive = small, poorly fitted or top-dose-only effect, or another doubt; inactive = no such curve, though single readings can be large or run the other way; also: nearly all actives have a fitted effect of over 50% in size
Target sequence (B2RXH2 1-337 limits assumed): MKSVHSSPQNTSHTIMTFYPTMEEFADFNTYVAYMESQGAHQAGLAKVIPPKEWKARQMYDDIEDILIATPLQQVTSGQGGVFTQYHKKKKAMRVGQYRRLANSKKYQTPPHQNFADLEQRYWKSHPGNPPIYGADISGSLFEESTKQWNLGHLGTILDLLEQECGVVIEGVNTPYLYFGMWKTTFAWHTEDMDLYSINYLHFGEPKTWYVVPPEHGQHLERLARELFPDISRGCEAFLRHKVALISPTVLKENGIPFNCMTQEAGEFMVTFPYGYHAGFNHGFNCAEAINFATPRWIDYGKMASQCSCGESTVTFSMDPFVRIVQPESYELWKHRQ
JMJD2A Tudor – qHTS Assay for Inhibitors of JMJD2A-Tudor Domain; AlphaScreen JMJD2A-Tudor / H3K4me3 peptide binding; Potency, µM (doses to about 114 µM), hits mostly inhibitors; hit rate 4.4% among 390,000; AID 504339, 2011; also: nearly all actives have a fitted effect of over 50% in size
L3MBTL1 inh – qHTS Assay for the Inhibitors of L3MBTL1; hit rate 0.66% among 230,000; Lethal(3)malignant brain tumor-like protein 1 (Homo sapiens), Q9Y468; AID 485360, 2010; Potency, µM (series often up to 57.1 µM), actives largely listed as inhibitors; AlphaScreen L3MBTL1–H3K9me1 peptide binding; also: nearly all actives have a fitted effect of over 60% in size
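Displacement of a biotinylated histone H3(1-15) peptide monomethylated at Lys9 (75 nM) from L3MBTL1 (50 nM) was measured by AlphaScreen after a 30 min room-temperature compound incubation; cefsulodin titration served as intraplate control.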
PI5P4Ka inh – qHTS for Inhibitors of phosphatidylinositol 5-phosphate 4-kinase (PI5P4K); Phosphatidylinositol 5-phosphate 4-kinase type-2 alpha (Homo sapiens), P48426; PI5P4Kalpha enzyme, ADP-Glo luminescence, 60 min; hits give low values; max response, %; hit rate 1.2% among 330,000; active = max response of -50% or lower; inconclusive = between -30% and -50%; inactive = -30% or higher; also: value at the top dose of about 77 µM
Target sequence (P48426 whole entry, looked up): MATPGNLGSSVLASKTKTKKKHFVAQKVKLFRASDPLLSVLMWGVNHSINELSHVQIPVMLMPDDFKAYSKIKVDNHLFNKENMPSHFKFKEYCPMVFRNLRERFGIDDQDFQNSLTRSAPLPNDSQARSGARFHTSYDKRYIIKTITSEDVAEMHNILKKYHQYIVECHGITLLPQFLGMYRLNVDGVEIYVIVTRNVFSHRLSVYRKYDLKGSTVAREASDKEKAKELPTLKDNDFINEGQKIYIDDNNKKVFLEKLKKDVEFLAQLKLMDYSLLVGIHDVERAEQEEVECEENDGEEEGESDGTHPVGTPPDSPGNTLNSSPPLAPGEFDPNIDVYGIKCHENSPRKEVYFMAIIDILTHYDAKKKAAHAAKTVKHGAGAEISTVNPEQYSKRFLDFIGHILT
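Human PI5P4Kalpha with substrate in 0.038 M HEPES pH 7.4, 0.28 mM EGTA, 0.1% CHAPS, 5% DMSO; reaction started with 5 microM ATP (final), 60 min at room temperature. ADP formed read by ADP-Glo luminescence.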
HP1b chromo inh – HTS for Inhibitors of HP1-beta Chromodomain Interactions with Methylated Histone Tails; hit rate 0.56% among 390,000; AlphaScreen HP1-beta / biotin-H3K9me3 peptide binding; Chromobox protein homolog 1 (Homo sapiens), P83916; Potency, µM (highest dose often 114 µM), hits mostly inhibitors; AID 540317, 2011; also: nearly all actives have a fitted effect of over 70% in size
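HP1-beta protein (50 nM final) preincubated 30 min at room temperature with biotinylated H3(1-18)K9me3 peptide (50 nM) in PBS pH 7.4, 0.01% Tween-20, then compound added for 30 min. AlphaScreen streptavidin donor/nickel chelate acceptor beads (10 ug/mL final), 30 min dark, luminescence read.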
A number is an active result; [ ] = remark or other dose. Unless noted, calls follow the shape of the dose curve; as a rule, active = well fitted inhibition curve with a large enough effect; inconclusive = small, poorly fitted or top-dose-only effect; inactive = no such curve, though single readings can be large or run the other way.

For Cc1cccc(C)c1NC(=O)C1C2C=CC(C2)C1C(=O)NCc1ccccn1 (stereo unspecified) the results were BAZ2B inh 79µM, JMJD2E inh inactive, JMJD2A Tudor inactive and HP1b chromo inh inactive.
For CCCCCCN1C=CC=C/C1=C/C=C(C#N)C#N the results were BAZ2B inh 25µM, JMJD2E inh inactive, JMJD2A Tudor inconclusive, L3MBTL1 inh inactive, PI5P4Ka inh inactive and HP1b chromo inh inactive.
For COc1cccc(/C=N/NC(=O)CNC(=O)c2cccs2)c1O the results were BAZ2B inh inactive, JMJD2E inh 8.91µM, JMJD2A Tudor inactive, PI5P4Ka inh inactive and HP1b chromo inh inactive.
For COCCNC(=O)C(=O)NNC(=O)COc1ccc(OC)cc1 the results were BAZ2B inh inactive, JMJD2E inh inactive, JMJD2A Tudor inactive, L3MBTL1 inh inactive, PI5P4Ka inh inactive and HP1b chromo inh inactive.
For Oc1c(C(c2ccc(F)cc2)N2CCCC2)sc2nc(-c3ccco3)nn12 (stereo unspecified) the results were BAZ2B inh inactive, JMJD2A Tudor inactive and HP1b chromo inh inactive.
CCN(CC)c1ccc(/C=C2\C(=O)N(c3nnc(C)c(=O)[nH]3)N=C2C)cc1 was read as BAZ2B inh 8.91µM, JMJD2E inh inconclusive, JMJD2A Tudor 20µM, L3MBTL1 inh inconclusive, PI5P4Ka inh inactive and HP1b chromo inh inactive.
Screening CN(C)S(=O)(=O)c1cccc(NC(=O)COC(=O)c2cc3ccccc3oc2=O)c1 returned BAZ2B inh inactive, JMJD2E inh inconclusive, JMJD2A Tudor inactive, L3MBTL1 inh inactive, PI5P4Ka inh inactive and HP1b chromo inh inactive.
Screening COc1ccc(NS(=O)(=O)c2cc(N)ccc2N2CCOCC2)cc1 returned BAZ2B inh inactive, JMJD2A Tudor inactive, PI5P4Ka inh inactive and HP1b chromo inh inactive.
`O=C(Cc1ccccc1)N/N=C/C=C/c1cccc([N+](=O)[O-])c1` gave BAZ2B inh inactive, JMJD2E inh inactive, JMJD2A Tudor inactive, L3MBTL1 inh inactive, PI5P4Ka inh inactive and HP1b chromo inh inactive.
For COc1ccc(/C=N/NC(=O)c2nc(-c3ccccc3)n(-c3ccccc3)n2)c(O)c1 the results were BAZ2B inh inactive, JMJD2E inh 17.8µM, JMJD2A Tudor inactive, L3MBTL1 inh inactive, PI5P4Ka inh inactive and HP1b chromo inh inactive.
`CCN(CC)S(=O)(=O)c1cc(OC)ccc1N=Nc1ccc(O)c2ncccc12` gave BAZ2B inh 20µM, JMJD2A Tudor 13µM, PI5P4Ka inh inactive and HP1b chromo inh inconclusive.
For COC(=O)C(C(C)C)N1CC(=O)c2ccccc2S1(=O)=O (stereo unspecified) the results were JMJD2A Tudor inactive and HP1b chromo inh inactive.
Screening CCc1nc(Nc2ccc3c(c2)OCO3)c2oc3ccccc3c2n1 returned BAZ2B inh inconclusive, JMJD2E inh inconclusive, JMJD2A Tudor inactive, L3MBTL1 inh inactive, PI5P4Ka inh inactive and HP1b chromo inh inactive.
CCOc1ccccc1CNC(=O)c1cccn1-c1nnc(N2CCCC2)s1 was read as BAZ2B inh inactive, JMJD2A Tudor inactive and HP1b chromo inh inactive.
Screening O=C(NCCc1ccccc1Cl)c1ccc2c(c1)nc1n2CCCCC1 returned BAZ2B inh inactive, JMJD2A Tudor inactive and HP1b chromo inh inactive.
`COc1ccc2nc(N=NC3=C(O)CC(C)(C)CC3=O)sc2c1` gave BAZ2B inh 39.8µM, JMJD2E inh inconclusive, JMJD2A Tudor inconclusive, PI5P4Ka inh inactive and HP1b chromo inh inconclusive.
`Cc1ccc(S(=O)(=O)CCC(=O)Nc2nnc(-c3cccs3)o2)cc1` gave BAZ2B inh inconclusive, JMJD2A Tudor 11.2µM, L3MBTL1 inh inactive, PI5P4Ka inh inactive and HP1b chromo inh inactive.
For CCOC(=O)c1c(-c2ccc(C)o2)csc1NC(=O)CN1CCOCC1 the results were BAZ2B inh inconclusive, JMJD2E inh inactive, JMJD2A Tudor inconclusive, PI5P4Ka inh inactive and HP1b chromo inh inactive.
`COc1cc(CNC(=O)c2ccc3c(c2)N(C)C(=O)C2CCCCN32)cc(OC)c1OC` (stereo unspecified) gave BAZ2B inh inactive, JMJD2A Tudor inactive and HP1b chromo inh inactive.
`CCc1ccc(C2=NN(CCC(=O)NCCc3ccccc3)C(=O)CC2)cc1` gave BAZ2B inh inactive, JMJD2A Tudor inactive and HP1b chromo inh inactive.
CC(C)Cn1c(=O)c2ccccc2n2c(-c3ccc(Br)cc3)nnc12 was read as BAZ2B inh inactive, JMJD2A Tudor inconclusive and HP1b chromo inh inactive.
O=C(O)c1cccc(N/N=C/c2cc(Br)cc(Br)c2O)c1 was read as BAZ2B inh inconclusive, JMJD2E inh inactive, JMJD2A Tudor inconclusive, L3MBTL1 inh inactive, PI5P4Ka inh inactive and HP1b chromo inh inactive.
For COc1ccc(-n2ncc(C(=O)NCCCN3CCCCC3)c2C2CCN(C(=O)OC(C)(C)C)CC2)cc1 the results were BAZ2B inh inactive, JMJD2A Tudor inactive and HP1b chromo inh inactive.
O=C1CCCN2N=C(SCC(=O)Nc3ccccc3C(F)(F)F)SC2=N1 was read as BAZ2B inh 56µM, JMJD2A Tudor inconclusive, PI5P4Ka inh inactive and HP1b chromo inh inconclusive.
For Cn1ccnc1C(O)c1ccco1 (stereo unspecified) the results were BAZ2B inh inactive, JMJD2E inh inactive, JMJD2A Tudor 56.2µM, L3MBTL1 inh inactive[11.4 µM] and HP1b chromo inh inactive.
For CCOC(=O)c1ncn2c1C(=O)OC2(C)C the results were BAZ2B inh inconclusive, JMJD2E inh inactive, JMJD2A Tudor 18µM, L3MBTL1 inh inactive, PI5P4Ka inh inactive and HP1b chromo inh inactive.
COc1ccc(S(=O)(=O)NCC(c2ccco2)N2CCN(c3ccccc3F)CC2)cc1OC (stereo unspecified) was read as BAZ2B inh inconclusive, JMJD2A Tudor inactive and HP1b chromo inh inactive.
Screening CCOC(=O)CSc1ccc(S(=O)(=O)N2CCCCC2)cc1[N+](=O)[O-] returned BAZ2B inh inconclusive, JMJD2E inh inactive, JMJD2A Tudor inconclusive, L3MBTL1 inh inactive, PI5P4Ka inh inactive and HP1b chromo inh inactive.
Screening N#Cc1cccc(N=c2ssnc2Cl)c1 returned BAZ2B inh 28µM, JMJD2E inh inactive, JMJD2A Tudor 13µM, L3MBTL1 inh inactive, PI5P4Ka inh -77 and HP1b chromo inh inconclusive.
For CC(C)Cn1c(-c2ccc(Br)cc2)c[nH]c1=S the results were BAZ2B inh inconclusive, JMJD2E inh inactive, JMJD2A Tudor 50µM, PI5P4Ka inh inactive and HP1b chromo inh inconclusive.
For O=C(O)c1cccc(S(=O)(=O)Nc2ccc3[nH]c(=O)[nH]c3c2)c1 the results were BAZ2B inh inactive, JMJD2E inh inactive, JMJD2A Tudor inactive, PI5P4Ka inh inconclusive and HP1b chromo inh inactive.
